NALP1 yeast inh – NALP1 inflammasome inhibitors in reconstituted yeast, colorimetric, S. cerevisiae, triplicate retest. S. cerevisiae NALP1/ASC/caspase-1 growth, X-gal OD620, 72 h. inhibition, % at 10 µM. 280,000 tested, 0.61% active; in the data active = inhibition mostly above about 24%, no sharp cut-off; inactive = mostly below about 32%
NALP3 yeast inh – NALP3 inflammasome inhibitors in reconstituted yeast, primary screen, luminescence, uHTS; inhibition, % at 10 µM; Yeast reconstituted NLRP3/ASC/caspase-1, beta-gal luminescence, 24 h; 330,000 tested, 0.39% active;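 active = inhibition of 50% or more; inactive = inhibition below 50%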
TIM10 inh – growth inhibitors of isogenic TIM10 control yeast, primary screen, counter-screen for tim10-1 yeast inhibitor project, luminescence, uHTS; 330,000 tested, 1.4% active; S. cerevisiae TIM10 strain growth, BacTiter-Glo luminescence, 24 h; inhibition, % at 10 µM;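 active = inhibition of 40% or more at the single tested concentration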;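 also: wild-type TIM10 isogenic control strain grown at permissive 25 °C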
tim10-1 inh – growth inhibitors of tim10-1 mutant yeast, primary screen, luminescence, uHTS; S. cerevisiae tim10-1 ts strain growth, BacTiter-Glo, 24 h; AID 463190, 2010; inhibition, % at 20 µM; 330,000 tested, 2.2% active;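 active = inhibition of at least 40%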;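 also: mutant grown at 25 °C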
tim23-1 inh – growth inhibitors of tim23-1 mutant yeast, primary screen, luminescence, uHTS; S. cerevisiae tim23-1 growth, BacTiter-Glo luminescence, 24 h; inhibition, % at 20 µM; 330,000 tested, 1.3% active; AID 463212, 2010;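 active = growth inhibition of the mutant yeast at or above 50%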;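 also: temperature-sensitive mutant grown at 25 °C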
tim10 confirm – growth inhibitors of wild-type TIM10 yeast, confirmation, counter-screen for tim10-1 synthetic lethality project, single concentration, luminescence, S. cerevisiae | shares compounds with TIM10 inh | S. cerevisiae tim10 strain growth, BacTiter-Glo luminescence, 24 h | inhibition, % at 10 µM | 4,600 tested, 63% active | AID 463215, 2010;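 active = inhibition of yeast growth at or above a set limit in either of two replicates at 10 µM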; also: this counterscreen used the strain with wild-type TIM10
Of the large screens only hits and unclear results are named; the others gave an inactive call (follow-up assays come after a bar, where shown). This is a sample that favours compounds with a hit; in the whole collection about 4% have one here.

COc1ccc2sc(-c3ccc(SC)cc3)c(/C=C/c3ccc(OC)c(OC)c3)c2c1	none (no result: NALP1 yeast inh)
CN(Cc1c(C(=O)N/N=C/c2cccc(Cl)c2)nnn1-c1nonc1N)c1ccccc1	none
CC(C)c1ccc(NC(=O)Cc2cn(C)c3ccccc23)cc1	TIM10 inh 47 | tim10 confirm 32
O=C(N/N=C/c1ccccc1OCc1ccccc1)c1cccnc1	TIM10 inh 40 | tim10 confirm inactive
COc1cccc2sc(NN)nc12	none
COc1ccc(C(=O)NC(C)CCn2cccn2)cc1OC1CCN(C(C)C)CC1 (stereo not drawn)	none
O=C(Nc1nnc(S(=O)(=O)N2CCN(c3ccc(F)cc3)CC2)s1)c1ccco1	none
CC(C)c1ccc(C(O)Cc2nc3ccccc3n2C)cc1 (stereo not drawn)	TIM10 inh 43 (no result: NALP1 yeast inh) | tim10 confirm inactive
c1ccc(N2CCN(c3nc4cc5c(cc4s3)OCO5)CC2)cc1	none
O=C(NC(=S)Nc1ccc(S(=O)(=O)NC2CCCCC2)cc1)c1cccs1	TIM10 inh 40.7 | tim10 confirm 38.2
Cc1ccc2oc(C(=O)NCCCN3CCOCC3)c(C)c2c1	none
Cc1ccc(NC(=S)N/N=C/c2ccc(Cl)c([N+](=O)[O-])c2)cc1	none
O=C(c1ccccc1)[C@H]1[C@H](c2ccccc2)[C@@]2(N=C(c3ccccc3)OC2=O)C2c3ccccc3C=NN21 (stereo partly drawn)	TIM10 inh 42 | tim10 confirm inactive
Clc1ccc(-c2n[nH]c3c2CCCC3)cc1	TIM10 inh 40.9 | tim10 confirm 34.0
CCn1ccc(C(=O)Nc2ccc3c(c2)CCC3)n1	none
Cc1c(CC(=O)N[C@H](C(=O)O)C(C)C)c(=O)oc2cc3c(cc12)CCC(C)(C)O3	none
Cc1ccc(S(=O)(=O)N(C)Cc2ccc(C(=O)N/N=C3\CC(=O)CC(C)(C)C3)cc2)cc1	none
COc1ccc(CNS(=O)(=O)c2ccc3c(c2)N(C(C)=O)CCO3)cc1	TIM10 inh 46 | tim10 confirm inactive
O=C(Nc1ccc(NC(=O)c2ccccc2F)cc1)c1cccs1	TIM10 inh 44.8 (no result: NALP1 yeast inh) | tim10 confirm inactive
O=C1CSC(c2ccccc2Br)N1c1ccc(Cl)cn1 (stereo not drawn)	TIM10 inh 41 | tim10 confirm inactive
O=c1c2ccccc2sn1-c1ccc(F)cc1	TIM10 inh 55 (no result: NALP1 yeast inh) | tim10 confirm 64
O=C(N/N=C/c1nn(-c2ccccc2)cc1-c1ccccc1)c1ccncc1	TIM10 inh 40 | tim10 confirm inactive
COc1cc(Cl)ccc1OCc1cc(C(=O)N2CCN(c3ccccn3)CC2)no1	TIM10 inh 55 | tim10 confirm 68
Cc1ccc2oc(=O)c3cc(C(=O)NCCCN4CCc5ccccc5C4)sc3c2c1	TIM10 inh 55 | tim10 confirm inactive
Fc1ccccc1/C=N/n1cc(-c2ccccc2)[nH]c1=S	TIM10 inh 45 (no result: NALP1 yeast inh) | tim10 confirm 47
Cc1c(C(=O)NCc2cccnc2)oc2ccc(S(=O)(=O)N3CCCCCC3)cc12	TIM10 inh 43 | tim10 confirm inactive
O=C(Nc1nc2ccccc2s1)c1c(F)cccc1Cl	none
CC(C(=O)NCCc1ccc(Cl)cc1)n1c(=O)c2cccn2c2cccnc21 (stereo not drawn)	none
CN1c2ccccc2Oc2nnc(Cl)cc21	TIM10 inh 48 | tim10 confirm 50
Cc1ccc(S(=O)(=O)Cc2cc(F)c([N+](=O)[O-])cc2[N+](=O)[O-])cc1	NALP1 yeast inh 47, TIM10 inh 89 | tim10 confirm 68
Cc1cc(C)c(S(=O)(=O)N2CCC(C(=O)NCc3ccc(Cl)cc3Cl)CC2)c(C)c1	TIM10 inh 56.1 | tim10 confirm 50.6
COc1ccccc1N1CCN(C(=O)c2cc(-c3cccc(Cl)c3)on2)CC1	TIM10 inh 43 | tim10 confirm 31
Cc1ccc(C)c(OCCC(=O)N2CCN(S(=O)(=O)c3ccc([N+](=O)[O-])cc3)CC2)c1	TIM10 inh 53 (no result: NALP1 yeast inh) | tim10 confirm inactive
Cc1ccc(NC(=O)CN(C)Cc2nc3c(Br)cc(Br)cc3c(=O)[nH]2)cc1	none

Bioassay records from PubChem.
